Assay outcomes as filed in PubChem.
The list is not random: actives were taken first. Their share in the collection is about 3.8%.
HT1080 IDH1KD tx: qHTS for induction of synthetic lethality in tumor cells producing 2HG: qHTS for the HT-1080-IDH1KD cell line; 360,000 tested, 2% active; Potency, µM (highest dose often 46.1 µM), without a hit: at the top dose activity, negative = toxicity, most hits filed as cytotoxic; HT-1080 IDH1 knockdown viability, ATP luminescence, 48 h;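 note: 0% = DMSO wells and -100% = cell-free medium wells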
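Using the IDH1-knockdown HT-1080 line run in the same batch and compound series as the NT line, viability after 48 h at 37 °C was determined by CellTiter-Glo luminescence and expressed as % activity.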
TGFb SMAD3 inh: qHTS for Inhibitors of TGF-b | HepG2 CAGA-GFP TGF-b/SMAD3 reporter, GFP fluorescence, 18 h; TGF-beta stimulated, 500 pg/mL final | Potency, µM (doses to about 46.1 µM), without a hit: at the highest dose activity, negative = inhibition, hits mostly inhibitors | 410,000 tested, 1.2% active | AID 588855, 2011; note: % is set by controls: 0 for no effect and ±100 for the full control effect; nearly all actives have a fitted effect of over 65% in size
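Smad-responsive CAGA-GFP expression was quantified in HEPG2 cells exposed to compounds and 500 pg/mL final TGF-beta for 18 h at 37 degrees C; unstimulated wells defined full inhibition.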
ATXN viability: Viability Counterscreen for Primary qHTS for Inhibitors of ATXN expression | S2 cells (HEK-293 line with an ATXN2-luciferase reporter) viability, CellTiter-Fluor protease fluorescence, 24 h | Potency, µM (top dose mostly 56.7 µM), actives largely listed as cytotoxic | 400,000 tested, 0.49% active; note: nearly all actives have a fitted effect of over 40% in size
ATXN2 expr inh: Primary qHTS for Inhibitors of ATXN expression. HEK-293 ATXN2-luciferase reporter, luminescence, 24 h. Potency, µM (doses to about 57 µM), for the others: at the top dose activity change, negative = inhibition, hits mostly inhibitors. 360,000 tested, 0.72% active; note: % is set by controls: 0 for no effect and ±100 for the full control effect; nearly all actives have a fitted effect of over 55% in size
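qHTS (up to 57 uM final) was run with 24 h compound exposure of reporter cells at 37 °C. Each well was multiplexed: SteadyGlo luminescence measured ATXN2-luciferase expression after a fluorogenic Gly-Phe-AFC viability readout (25 uM final).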
HT1080NT lethal: qHTS for induction of synthetic lethality in tumor cells producing 2HG: qHTS for the HT-1080-NT fibrosarcoma cell line | HT-1080-NT fibrosarcoma viability, CellTiter-Glo ATP luminescence, 48 h | Potency, µM (top dose mostly 46.1 µM), inactives show at the highest dose activity, negative = less viability, most hits filed as cytotoxic | 360,000 tested, 1.6% active | AID 686970, 2013;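 note: NT is the 2HG producing partner of a matched IDH1 knockdown line; 0% = DMSO-treated cells and -100% = media-only wells without cells; nearly all actives have a fitted effect of over 55% in size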
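HT-1080-NT; 750 cells/well; 5% FBS RPMI; 48 h compound, 37 degrees C; CellTiter-Glo luminescence; curve fitting and curve-class assignment.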
HepG2 tox-1: qHTS for Inhibitors of TGF-b: Cytotox Counterscreen | HepG2 CAGA-GFP viability, ATP luminescence, 18 h | Potency, µM (titrated, usually from 46.1 µM), without a hit: at the highest dose activity change, negative = cytotoxicity, hits mostly cytotoxic | 410,000 tested, 0.76% active
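CellTiter-Glo luminescence gave cytotoxicity after 18 hours at 37 degrees C. The cells were HepG2 CAGA-GFP in 1% FBS DMEM, stimulated with 500 pg/mL TGF-beta after compound addition. %Activity was normalised to no-cell wells (complete cell-killing) and DMSO (no toxicity), and curves were fitted and classified.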
TGFb CAGA inh: qHTS for Inhibitors of TGF-b: Confirmation of Cherry Picks. shares compounds with TGFb SMAD3 inh. HepG2 CAGA-GFP TGF-b reporter, GFP fluorescence, 18 h; cells stimulated with TGF-beta, 500 pg/mL. Potency, µM (doses to about 46.1 µM), inactives show at the highest dose activity, negative = inhibition, actives largely listed as inhibitors. 1,600 tested, 63% active; note: % is set by controls: 0 for no effect and ±100 for the full control effect; nearly all actives have a fitted effect of over 65% in size
HepG2 tox-2: qHTS for Inhibitors of TGF-b: Cytotox Counterscreen for Cherry Picks. shares compounds with TGFb SMAD3 inh. HepG2 CAGA-GFP viability, ATP luminescence, 18 h; cells stimulated with TGF-beta, 500 pg/mL. Potency, µM (series often up to 46.1 µM), for inactives: at the highest dose activity, negative = cytotoxicity, usual class: inhibitors. 1,600 tested, 27% active. AID 720535, 2013; note: % is set by controls: 0 for no effect and ±100 for the full control effect; nearly all actives have a fitted effect of over 70% in size
CCL64 TGFb inh: qHTS for Inhibitors of TGF-b: CCL64 Cells Orthogonal Assay for Cherry Picks. CCL64 CAGA-GFP reporter, TGF-b stimulated, GFP fluorescence, 18 h. shares compounds with TGFb SMAD3 inh. Potency, µM (titrated, usually from 46.1 µM), without a hit: at the top dose activity, negative = inhibition, most hits filed as inhibitors. 1,600 tested, 41% active; note: nearly all actives have a fitted effect of over 65% in size
COP TGFb inh: qHTS for Inhibitors of TGF-b: Hit Validation in HepG2 Cells using COP promoter | AID 720537, 2013 | shares compounds with TGFb SMAD3 inh | 1,600 tested, 3% active | Potency, µM (top dose mostly 46.1 µM), without a hit: at the top dose activity, negative = inhibition, usual class: inhibitors | HepG2 COP-GFP TGF-b reporter, GFP fluorescence, 18 h; cells stimulated by added recombinant TGF-beta; note: nearly all actives have a fitted effect of over 70% in size
* hit, by the source's call; i = inactive; ? = inconclusive; / = no result shown. Calls come from the whole dose curve; as a rule, active = well fitted curve in the direction sought with a large enough effect; inconclusive = small, poorly fitted or top-dose-only effect, or another doubt; inactive = no such curve, though single readings can be large; an effect the other way counts as inactive or inconclusive. Potency is the fitted concentration of half-maximal effect.

SMILES	HT1080 IDH1KD tx	TGFb SMAD3 inh	ATXN viability	ATXN2 expr inh	HT1080NT lethal	HepG2 tox-1	TGFb CAGA inh	HepG2 tox-2	CCL64 TGFb inh	COP TGFb inh
COc1cc(F)c(C(C)C)cc1-c1ccc(C(F)(F)F)cc1CN1C(=O)O[C@H](c2cc(C(F)(F)F)cc(C(F)(F)F)c2)[C@@H]1C	/	/	/	-9%	/	/	/	/	/	/
O=C(Nc1ccccc1C(=O)Nc1nnc(C(F)(F)F)s1)c1ccccc1Cl	10µM*	3.5µM*	?	13µM*	10µM*	-49%	5.8µM*	4.1µM*	6.5µM*	74%
c1ccc(Nc2nc(-c3ccccc3)nc3ccccc23)cc1	0%	-29%	i	-18%	2%	-41%	?	?	?	33%
Nc1nc(SCC(=O)O)c2[nH]cnc2n1	/	-1%	/	/	/	-1%	/	/	/	/
O=[N+]([O-])c1ccc(S(=O)(=O)c2ccccc2)nc1	5.8µM*	2.5µM*	/	/	5.8µM*	14µM*	4.1µM*	5.8µM*	3.3µM*	8.2µM*
Cc1ccc(NC(=O)Cc2cc(C(=O)O)c3ccccc3n2)c(C)c1	?	8.9µM*	i	/	-23%	-53%	?	?	7.3µM*	44%
C(=N\N(Cc1ccccc1)c1ccccc1)/c1cccnc1	3%	?	i	-28%	1%	-12%	/	/	/	/
COc1ccc(OC)c(NC(=O)c2nc(S(=O)(=O)Cc3ccccc3)ncc2Cl)c1	3.7µM*	3.5µM*	18µM*	-25%	4.6µM*	7.9µM*	4.6µM*	6.5µM*	3.7µM*	10µM*
COc1ccccc1NC(=S)N=Nc1c(O)[nH]c2ccc(Br)cc12	-21%	?	?	/	8%	11%	?	?	3.3µM*	-3%
COc1cccc(CNc2nc(NCC3CC3)nc3ccsc23)c1	/	?	?	?	/	-39%	/	/	/	/
CCCn1c(=O)n(-c2ccccc2)c(=O)c2sc3ccccc3c21	/	-27%	i	0%	/	-21%	/	/	/	/
Cc1ccc(C)c(OCCC(=O)Nc2cccc(S(=O)(=O)N3CCCCC3)c2)c1	9%	13µM*	i	-8%	0%	-5%	23µM*	-24%	?	6%
O=C(NCCN1CCOCC1)c1ccc(/C=C2\Sc3ccccc3N(Cc3ccccc3F)C2=O)cc1	-29%	?	i	/	-11%	-49%	/	/	/	/
COc1ccccc1N1CCN(Cc2cc(Br)c(O)c3ncccc23)CC1	?	?	?	3.8µM*	?	-37%	?	-28%	4.1µM*	11%
COc1ccc(NC(=O)CCCSc2nc(-c3ccco3)cc(C(F)(F)F)n2)cc1OC	-25%	?	?	-31%	-24%	-4%	?	-11%	-28%	3%
C(=C\c1ccccc1)/CN1CCN(C(c2ccnc3ccccc23)c2nnnn2C2CCCCC2)CC1 (configuration not stated)	?	11µM*	?	?	?	-1%	18µM*	?	18µM*	46%
CC1CC(C)C(=O)C(C(CC2CC(=O)NC(=O)C2)OC(=O)CC(=O)c2ccccc2)C1 (configuration not stated)	?	2.2µM*	?	3.5µM*	?	-9%	0.41µM*	?	2.6µM*	24%
N#Cc1sc2nccc(Nc3ccccc3)c2c1N	-23%	4.5µM*	?	-6%	-24%	-19%	8.2µM*	10%	10%	-3%
CCCCCC(=O)N1C[C@@H](O)[C@H](n2cc(-c3ccc(F)cc3)nn2)C[C@@H]1c1ccccc1	-17%	-24%	i	-12%	-17%	-26%	/	/	/	/
COc1ccc(OC)c(NC(=O)CN(c2ccc(C)cc2)S(=O)(=O)c2c(C)noc2C)c1	-11%	4%	i	-14%	-21%	-26%	/	/	/	/
COc1ccc(N(CC(=O)Nc2cccc(Cl)c2)S(=O)(=O)c2c(C)[nH]c(=O)[nH]c2=O)cc1	/	-8%	i	6%	/	-1%	/	/	/	/
COc1cccc(NC(=O)C/C(C)=N/NC(=O)c2ccccc2Cl)c1	-27%	-20%	i	/	-3%	-29%	/	/	/	/
COC(=O)c1ccc(C)c(NS(=O)(=O)c2ccc(OC)cc2)c1	?	?	?	0%	?	-3%	?	-1%	?	-7%
COc1cccc(-c2cnc3c(NC=O)cc(-c4ccc(OC)cc4OC)cn23)c1	?	4.5µM*	?	0%	?	-22%	4.1µM*	-28%	3.3µM*	16%
O=[N+]([O-])c1c(NCCCO)cc(Sc2nc3ccccc3s2)c2nonc12	6.3µM*	18µM*	25µM*	?	11µM*	-34%	?	16µM*	6.5µM*	16µM*
